# Laboratory results from PubChem BioAssay.
# For part of these data: Measured potencies and affinities stand elsewhere. Calls of active or inactive are those of the source.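 The calls were made as follows, unless noted: active = primary screen activator hit with a dose response curve and TRPC4 channel activation at any tested dose; inactive = no activation, no dose response, or not a primary hit.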
# What was measured:
# [1] = tested on: TRPC4 beta (transient receptor potential cation channel C4), mouse; test: activators of mouse TRPC4 channel, confirmation, cell-based, Fluo4 calcium, HEK293 TRPC4beta/mu-opioid, duplicates, 10 µM (AID 2426;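 active = fluorescence ratio normalized to control raised more than 50% in primary screen plus both repeat runs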); details: Fluo4 calcium fluorescence, at 10 µM; hits give high values
# [2] = tested on: transient receptor potential cation channel C4 beta (TRPC4), mouse; test: activators of mouse TRPC4 channel, confirmation, cell-based, second round, Fluo4, HEK293 TRPC4beta/mu-opioid, 1 µM (AID 2461;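 active = primary screen active and over 50% activation in each of two duplicate runs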); details: Fluo4 calcium fluorescence, at 1 µM; hits give high values
# [3] = tested on: TRPC4 (transient receptor potential cation channel C4 beta), mouse; test: positive allosteric modulators of mouse TRPC4, confirmation, cell-based, second round, Fluo-4, HEK293 TRPC4beta/mu-opioid, 1 µM (AID 2554;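 active = primary screen hit whose fluorescence ratio, in both repeats, exceeds the weak agonist control mean by 3 SD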); details: DAMGO EC20, Fluo-4 calcium flux, at 1 µM; hits give high values
# [4] = tested on: TRPC4 beta (transient receptor potential cation channel C4), mouse; test: positive allosteric modulators of mouse TRPC4, confirmation, cell-based, Fluo-4, HEK293 TRPC4beta/mu-opioid (AID 2555;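 active = primary screen hit whose calcium fluorescence ratio, in both repeats, exceeds the weak agonist control mean by 3 SD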); details: DAMGO EC20, Fluo-4 calcium flux, at 10 µM; hits give high values
# [5] = target: Short transient receptor potential channel 4 (Mus musculus) (UniProt Q9QUQ5); test: inhibitors of mouse TRPC4 channel, confirmation, cell-based, Fluo4, HEK293 TRPC4beta/mu-opioid (AID 2636;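 active = calcium signal cut by more than 3 SD below the full-agonist control yet still positive, in both repeats and the earlier primary screen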); details: DAMGO, Fluo4 calcium flux, at 10 µM; hits give high values
# Chain of Short transient receptor potential channel 4 (Mus musculus) (Q9QUQ5 whole entry, looked up): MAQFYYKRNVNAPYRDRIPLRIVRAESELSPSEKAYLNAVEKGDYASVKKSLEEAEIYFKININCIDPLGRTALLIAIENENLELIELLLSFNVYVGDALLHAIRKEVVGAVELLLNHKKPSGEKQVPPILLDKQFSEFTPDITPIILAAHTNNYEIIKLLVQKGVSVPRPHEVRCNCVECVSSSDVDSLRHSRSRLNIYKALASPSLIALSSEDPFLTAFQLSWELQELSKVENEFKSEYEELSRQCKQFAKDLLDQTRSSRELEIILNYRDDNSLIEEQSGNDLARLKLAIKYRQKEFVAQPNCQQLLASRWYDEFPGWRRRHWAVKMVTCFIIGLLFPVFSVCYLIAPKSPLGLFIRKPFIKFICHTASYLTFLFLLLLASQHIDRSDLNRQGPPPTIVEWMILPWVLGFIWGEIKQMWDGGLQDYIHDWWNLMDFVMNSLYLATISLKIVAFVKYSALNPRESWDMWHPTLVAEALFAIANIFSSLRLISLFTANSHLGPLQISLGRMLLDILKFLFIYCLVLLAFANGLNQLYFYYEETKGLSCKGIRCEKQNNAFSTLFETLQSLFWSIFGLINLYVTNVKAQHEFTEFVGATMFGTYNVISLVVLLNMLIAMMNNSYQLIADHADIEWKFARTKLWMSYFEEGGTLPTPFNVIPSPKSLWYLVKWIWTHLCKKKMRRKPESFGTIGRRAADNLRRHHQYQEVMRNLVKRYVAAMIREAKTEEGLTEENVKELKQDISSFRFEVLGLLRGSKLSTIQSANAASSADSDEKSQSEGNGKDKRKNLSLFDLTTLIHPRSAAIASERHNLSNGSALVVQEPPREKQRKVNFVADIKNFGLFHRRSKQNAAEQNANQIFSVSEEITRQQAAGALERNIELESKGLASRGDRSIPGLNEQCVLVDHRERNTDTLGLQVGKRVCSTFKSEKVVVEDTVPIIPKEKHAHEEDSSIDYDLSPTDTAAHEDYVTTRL
# [6] = target: Short transient receptor potential channel 4 (Mus musculus) (UniProt Q9QUQ5); test: inhibitors of mouse TRPC4 channel, confirmation, cell-based, second round, Fluo4, HEK293 TRPC4beta/mu-opioid, 1 µM (AID 2637;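 active = calcium signal ratio cut to more than 3 SD under the fully stimulated control mean yet still positive, in both repeats and the primary screen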); details: Fluo4 calcium flux, DAMGO, at 1 µM; hits give high values
# [7] = target: Short transient receptor potential channel 4 (Mus musculus) (UniProt Q9QUQ5); test: mouse TRPC4 channel activators, dose response, cell-based, HEK293 TRPC4/mu-opioid, Fluo-4 calcium (AID 434937)
# [8] = target: Short transient receptor potential channel 4 (Mus musculus) (UniProt Q9QUQ5); test: TRPC4 positive allosteric modulators, dose response, cell-based, HEK293 TRPC4/mu-opioid, Fluo-4 calcium, EC20 DAMGO (AID 434941;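 active = earlier screen potentiator hit that boosts the TRPC4 ion channel at some dose, with a dose response; inactive = no potentiation, no dose response, or not a prior hit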;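 also: calcium entry triggered by an EC20 dose of DAMGO at the co-expressed mu-opioid receptor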)
# [9] = target: Short transient receptor potential channel 4 (Mus musculus) (UniProt Q9QUQ5); test: mouse TRPC4 channel inhibitors, dose response, cell-based, HEK293 TRPC4/mu-opioid, Fluo-4 calcium (AID 434942;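 active = primary screen inhibitor hit that blocks the TRPC4 channel at some tested dose, yielding a dose curve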)
# [10] = target: Short transient receptor potential channel 6 (Mus musculus) (UniProt Q61143); test: inhibition of mouse TRPC6 channel, confirmation, selectivity assay for TRPC4 inhibitor project, cell-based, HEK293, membrane potential dye, duplicate (AID 434948;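 active = active in primary screen and both duplicates, each dropping signal beyond three positive-control SD with fluorescence still positive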); details: HEK293 TRPC6, membrane potential dye fluorescence, at 10 µM, stimulated with maximal-effect acetylcholine; hits give high values
# Chain of Short transient receptor potential channel 6 (Mus musculus) (Q61143 whole entry, looked up): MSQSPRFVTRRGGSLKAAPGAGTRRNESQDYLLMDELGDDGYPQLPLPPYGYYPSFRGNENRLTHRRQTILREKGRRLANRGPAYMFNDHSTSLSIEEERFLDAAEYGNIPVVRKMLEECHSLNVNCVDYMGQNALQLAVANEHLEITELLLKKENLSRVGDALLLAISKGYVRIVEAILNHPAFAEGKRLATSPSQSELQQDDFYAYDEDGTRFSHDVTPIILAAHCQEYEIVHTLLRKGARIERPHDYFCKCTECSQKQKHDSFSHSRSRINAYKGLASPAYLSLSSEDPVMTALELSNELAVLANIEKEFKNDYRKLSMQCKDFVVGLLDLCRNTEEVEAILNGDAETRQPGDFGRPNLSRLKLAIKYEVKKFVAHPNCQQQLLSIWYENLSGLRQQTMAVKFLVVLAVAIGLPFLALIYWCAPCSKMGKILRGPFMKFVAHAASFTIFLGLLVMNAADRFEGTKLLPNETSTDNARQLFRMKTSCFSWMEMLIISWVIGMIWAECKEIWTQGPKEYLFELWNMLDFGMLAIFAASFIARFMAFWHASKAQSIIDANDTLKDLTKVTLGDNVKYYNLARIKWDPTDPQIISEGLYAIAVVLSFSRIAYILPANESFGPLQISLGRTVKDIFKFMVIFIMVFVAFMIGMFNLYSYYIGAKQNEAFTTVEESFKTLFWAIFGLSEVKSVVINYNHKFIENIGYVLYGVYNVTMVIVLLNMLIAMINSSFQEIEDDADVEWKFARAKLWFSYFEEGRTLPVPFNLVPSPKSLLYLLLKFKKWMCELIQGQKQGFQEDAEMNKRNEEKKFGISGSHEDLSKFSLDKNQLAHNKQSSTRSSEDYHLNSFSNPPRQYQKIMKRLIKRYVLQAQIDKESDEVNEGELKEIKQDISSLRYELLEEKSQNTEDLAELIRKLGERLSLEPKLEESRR
# [11] = target: Short transient receptor potential channel 6 (Mus musculus) (UniProt Q61143); test: activation of mouse TRPC6 channel, confirmation, selectivity assay for TRPC4 activator project, cell-based, HEK293, membrane potential dye, duplicate (AID 434950;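 active = membrane potential signal rise above negative control mean plus 3 SD in both duplicates, also active in the earlier TRPC4 screen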); details: HEK293 TRPC6, membrane potential fluorescence, at 10 µM; hits give high values
# [12] = target: Short transient receptor potential channel 6 (Mus musculus) (UniProt Q61143); test: TRPC6 potentiation by TRPC4 potentiator hits, confirmation, selectivity assay for TRPC4 potentiator project, HEK293 cells, membrane potential dye, duplicate (AID 434952;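 active = compound raising the membrane signal above positive-control mean plus 3 SD in both repeats, and a primary screen hit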); details: HEK293 TRPC6, membrane potential dye fluorescence, at 10 µM, maximal acetylcholine added after compound; hits give high values
# [13] = target: Short transient receptor potential channel 4 (Mus musculus) (UniProt Q9QUQ5); test: calcium flux activators in TRPC4/5HT1a cells, counter-screen for TRPC4 activator project, cell-based, second counter screen, HEK293 TRPC4/5HT1a, Fluo-4 (AID 434977;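 active = calcium signal rise above buffer-control mean plus 5 SD in both duplicates, and also a hit in the primary screen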); details: Fluo-4 calcium flux, at 10 µM; hits give high values
# [14] = calcium flux inhibitors in TRPC4/5HT1a cells, confirmation, counter-screen for TRPC4 inhibitor project, cell-based, second counter screen, HEK293 TRPC4/5HT1a, Fluo-4 (AID 434978;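 active = primary screen active whose calcium signal fell more than 3 SD beyond the full-serotonin control mean in both duplicate plates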;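 as to outcome: serotonin given first at submaximal then at maximal dose after compound preincubation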); details: Fluo-4 calcium flux, at 10 µM, serotonin added to trigger calcium flux; hits give high values
# [15] = tested on: TRPC4 (mouse), co-expressed with 5HT1a in HEK293; test: calcium flux potentiators in TRPC4/5HT1a cells, confirmation, counter-screen for TRPC4 potentiator project, cell-based, second counter screen, HEK293 TRPC4/5HT1a, Fluo-4 (AID 434979;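 active = signal rise over 3 SD above mean of control wells given weak agonist, in both repeats and first screen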); details: Fluo-4 calcium flux, at 10 µM, serotonin added at its EC20 dose; hits give high values
# [16] = calcium flux activation in mu-opioid HEK293 cells, confirmation, counter-screen for TRPC4 activator project, cell-based, HEK293 mu-opioid receptor line (AID 449723;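 active = hit in primary screen, with calcium signal over 5 SD above buffer well mean in both duplicates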;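 also: counter screen cells carry the mu-opioid receptor alone and lack TRPC4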); details: Fluo-4 calcium fluorescence, at 10 µM; hits give high values
# [17] = calcium flux enhancement in mu-opioid HEK293 cells, confirmation, counter-screen for TRPC4 allosteric potentiator project, cell-based, HEK293 mu-opioid receptor line (AID 449724;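 active = calcium signal rise more than 3 SD above the low-dose agonist control mean, in both duplicate plates and the primary screen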); details: Fluo-4 calcium flux, at 10 µM, compound added before EC20 DAMGO stimulus; hits give high values
smiles,measurement,setting,value
Cc1ccc(CNC(=O)CSc2nc(=O)n3ccccc3n2)cc1,outcome,[1],inactive
same,outcome,[2],inactive
same,outcome,[3],inactive
same,outcome,[4],inactive
same,outcome,[5],inactive
same,outcome,[6],inactive
same,outcome,[7],inactive
same,outcome,[8],inactive
same,outcome,[9],inactive
same,outcome,[10],inactive
same,outcome,[11],inactive
same,outcome,[12],inactive
same,outcome,[13],inactive
same,outcome,[14],inactive
same,outcome,[15],inactive
same,outcome,[16],inactive
same,outcome,[17],inactive
CN(C(=O)COC(=O)c1sc2ccccc2c1Cl)C1CCCCC1,outcome,[1],inactive
same,outcome,[2],inactive
same,outcome,[3],inactive
same,potentiation,[4],36% (active)
same,outcome,[5],inactive
same,outcome,[6],inactive
same,outcome,[7],inactive
same,outcome,[8],inactive
same,outcome,[9],inactive
same,outcome,[10],inactive
same,outcome,[11],inactive
same,outcome,[12],inactive
same,outcome,[13],inactive
same,outcome,[14],inactive
same,potentiation,[15],64.8% (active)
same,outcome,[16],inactive
same,outcome,[17],inactive
CC(=O)N1N=C(c2ccc(Br)cc2)OC1(C)CC(=O)Nc1ccccc1 (stereo not given),outcome,[1],inactive
same,outcome,[2],inactive
same,outcome,[3],inactive
same,outcome,[4],inactive
same,outcome,[5],inactive
same,outcome,[6],inactive
same,outcome,[7],inactive
same,outcome,[8],inactive
same,outcome,[9],inactive
same,outcome,[10],inactive
same,outcome,[11],inactive
same,outcome,[12],inactive
same,outcome,[13],inactive
same,outcome,[14],inactive
same,potentiation,[15],13.4% (active)
same,outcome,[16],inactive
same,outcome,[17],inactive
Cc1ccc(-c2csc3ncnc(NCCN4CCOCC4)c23)cc1,outcome,[1],inactive
same,outcome,[2],inactive
same,outcome,[3],inactive
same,outcome,[4],inactive
same,inhibition,[5],76% (active)
same,outcome,[6],inactive
same,outcome,[7],inactive
same,outcome,[8],inactive
same,outcome,[9],inactive
same,outcome,[10],inactive
same,outcome,[11],inactive
same,outcome,[12],inactive
same,outcome,[13],inactive
same,inhibition,[14],32.6% (active)
same,outcome,[15],inactive
same,outcome,[16],inactive
same,outcome,[17],inactive
Oc1cccc(C(=S)N2CCN(Cc3ccccc3)CC2)c1,outcome,[1],inactive
same,outcome,[2],inactive
same,outcome,[3],inactive
same,outcome,[4],inactive
same,outcome,[5],inactive
same,outcome,[6],inactive
same,outcome,[7],inactive
same,outcome,[8],inactive
same,outcome,[9],inactive
same,outcome,[10],inactive
same,outcome,[11],inactive
same,outcome,[12],inactive
same,outcome,[13],inactive
same,outcome,[14],inactive
same,outcome,[15],inactive
same,outcome,[16],inactive
same,outcome,[17],inactive
Clc1ccc2[nH]c3c(c2c1)CNCC3,outcome,[1],inactive
same,outcome,[2],inactive
same,potentiation,[3],10% (active)
same,potentiation,[4],12% (active)
same,outcome,[5],inactive
same,outcome,[6],inactive
same,outcome,[7],inactive
same,outcome,[8],inactive
same,outcome,[9],inactive
same,outcome,[10],inactive
same,outcome,[11],inactive
same,outcome,[12],inactive
same,outcome,[13],inactive
same,outcome,[14],inactive
same,outcome,[15],inactive
same,outcome,[16],inactive
same,outcome,[17],inactive
NS(=O)(=O)c1ccc(NN=C2CCN(Cc3ccccc3)CC2)c([N+](=O)[O-])c1,outcome,[1],inactive
same,outcome,[2],inactive
same,outcome,[3],inactive
same,outcome,[4],inactive
same,outcome,[5],inactive
same,outcome,[6],inactive
same,outcome,[7],inactive
same,outcome,[8],inactive
same,outcome,[9],inactive
same,outcome,[10],inactive
same,outcome,[11],inactive
same,outcome,[12],inactive
same,outcome,[13],inactive
same,outcome,[14],inactive
same,potentiation,[15],16.3% (active)
same,outcome,[16],inactive
same,outcome,[17],inactive
Cc1oc(-c2ccc(Cl)cc2)nc1CN1CCC(C(=O)N2CCc3ccccc3C2)CC1,outcome,[1],inactive
same,outcome,[2],inactive
same,outcome,[3],inactive
same,potentiation,[4],16% (active)
same,outcome,[5],inactive
same,outcome,[6],inactive
same,outcome,[7],inactive
same,outcome,[8],inactive
same,outcome,[9],inactive
same,outcome,[10],inactive
same,outcome,[11],inactive
same,outcome,[12],inactive
same,outcome,[13],inactive
same,outcome,[14],inactive
same,potentiation,[15],10.2% (active)
same,outcome,[16],inactive
same,outcome,[17],inactive
CC(C(=O)c1ccc(Br)cc1)[n+]1cccc(NC(=O)c2ccccc2)c1 (stereo not given),outcome,[1],inactive
same,outcome,[2],inactive
same,outcome,[3],inactive
same,outcome,[4],inactive
same,outcome,[5],inactive
same,outcome,[6],inactive
same,outcome,[7],inactive
same,outcome,[8],inactive
same,outcome,[9],inactive
same,outcome,[10],inactive
same,outcome,[11],inactive
same,outcome,[12],inactive
same,outcome,[13],inactive
same,outcome,[14],inactive
same,outcome,[15],inactive
same,outcome,[16],inactive
same,outcome,[17],inactive
Cc1cc(Br)cc(C)c1OCCCCN(C)C,outcome,[1],inactive
same,outcome,[2],inactive
same,potentiation,[3],23% (active)
same,outcome,[4],inactive
same,outcome,[5],inactive
same,outcome,[6],inactive
same,outcome,[7],inactive
same,outcome,[8],inactive
same,outcome,[9],inactive
same,outcome,[10],inactive
same,outcome,[11],inactive
same,outcome,[12],inactive
same,outcome,[13],inactive
same,outcome,[14],inactive
same,potentiation,[15],23.5% (active)
same,outcome,[16],inactive
same,outcome,[17],inactive
COC(=O)[C@@]12CCCCN1[C@H](c1ccc(-c3ccc(C(C)=O)cc3)cc1)[C@@H]1C(=O)N(C)C(=O)[C@@H]12,outcome,[1],inactive
same,outcome,[2],inactive
same,outcome,[3],inactive
same,outcome,[4],inactive
same,outcome,[5],inactive
same,outcome,[6],inactive
same,outcome,[7],inactive
same,outcome,[8],inactive
same,outcome,[9],inactive
same,outcome,[10],inactive
same,outcome,[11],inactive
same,outcome,[12],inactive
same,outcome,[13],inactive
same,outcome,[14],inactive
same,outcome,[15],inactive
same,outcome,[16],inactive
same,outcome,[17],inactive
Cn1c(=O)c2c(nc(CN3CCc4ccccc4C3)n2Cc2cccc(Cl)c2)n(C)c1=O,outcome,[1],inactive
same,outcome,[2],inactive
same,potentiation,[3],6% (active)
same,potentiation,[4],45% (active)
same,outcome,[5],inactive
same,outcome,[6],inactive
same,outcome,[7],inactive
same,outcome,[8],inactive
same,outcome,[9],inactive
same,outcome,[10],inactive
same,outcome,[11],inactive
same,outcome,[12],inactive
same,outcome,[13],inactive
same,outcome,[14],inactive
same,potentiation,[15],78.3% (active)
same,outcome,[16],inactive
same,outcome,[17],inactive
CN(C)c1ccc(NC(=O)C2C3C=CC(C3)C2C(=O)O)cc1 (stereo not given),outcome,[1],inactive
same,outcome,[2],inactive
same,outcome,[3],inactive
same,outcome,[4],inactive
same,outcome,[5],inactive
same,outcome,[6],inactive
same,outcome,[7],inactive
same,outcome,[8],inactive
same,outcome,[9],inactive
same,outcome,[10],inactive
same,outcome,[11],inactive
same,outcome,[12],inactive
same,outcome,[13],inactive
same,outcome,[14],inactive
same,outcome,[15],inactive
same,outcome,[16],inactive
same,outcome,[17],inactive
CC(C)CN(C(=O)COC(=O)COc1ccc2ccccc2c1)c1c(N)n(Cc2ccccc2)c(=O)[nH]c1=O,outcome,[1],inactive
same,outcome,[2],inactive
same,outcome,[3],inactive
same,outcome,[4],inactive
same,outcome,[5],inactive
same,outcome,[6],inactive
same,outcome,[7],inactive
same,outcome,[8],inactive
same,outcome,[9],inactive
same,outcome,[10],inactive
same,outcome,[11],inactive
same,outcome,[12],inactive
same,outcome,[13],inactive
same,outcome,[14],inactive
same,potentiation,[15],14.7% (active)
same,outcome,[16],inactive
same,outcome,[17],inactive
CCOC(=O)CCSc1nc(C)cc(C(F)(F)F)c1C#N,outcome,[1],inactive
same,outcome,[2],inactive
same,outcome,[3],inactive
same,outcome,[4],inactive
same,outcome,[5],inactive
same,outcome,[6],inactive
same,outcome,[7],inactive
same,outcome,[8],inactive
same,outcome,[9],inactive
same,outcome,[10],inactive
same,outcome,[11],inactive
same,outcome,[12],inactive
same,outcome,[13],inactive
same,outcome,[14],inactive
same,outcome,[15],inactive
same,outcome,[16],inactive
same,outcome,[17],inactive
